From PubChem BioAssay
IL1B cytotox: HUVEC cytotoxicity counter-screen, IL-1B stimulated; 94,000 tested, 0.41% active; cell count reduction, % at 2 µM; HUVEC cell count loss, Hoechst imaging;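 active = cell count reduction more than 3 SD above the screen-wide mean, cut at about 70% in these data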;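 note: normalized per plate to untreated control cells as the no-loss baseline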
VCAM1 TNFa inh: reduces TNF alpha induced VCAM1 expression in HUVEC | 95,000 tested, 0.48% active | AID 802 | inhibition, % at 2 µM | HUVEC TNFa-induced VCAM-1 immunofluorescence, high-content imaging;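 active = inhibition above the batch mean plus 3 SD, with images confirmed as a hit by eye, cut at about 37% in these data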;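 note: 0% = TNF-stimulated DMSO wells and 100% = unstimulated control wells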
NFkB transloc inh: blocks IL-1B driven NFkB nuclear translocation in HUVEC cells; 94,000 tested, 0.43% active; AID 796; inhibition, % at 2 µM; HUVEC IL-1B NFkB p65 nuclear translocation imaging;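 active = inhibition above about 30% together with a positive call from visual inspection of the well image, limit read from the data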;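 note: nuclear over cytoplasmic p65 intensity ratio measured by imaging; 0% = IL-1B stimulated DMSO wells and 100% = unstimulated DMSO wells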
TNFa cytotox: HUVEC cytotoxicity counter-screen, TNF alpha stimulated; cell count reduction, % at 2 µM; 93,000 tested, 0.17% active; HUVEC TNFalpha-stimulated, Hoechst cell count, imaging;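 active = cell count reduction exceeding the screen mean by over 5 SD, scaled to untreated wells per plate, cut at about 78% in these data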;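 note: cells counted after 24 h of TNF alpha exposure following the 1 h pretreatment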
NFkB transloc pot: enhances IL-1B driven NFkB nuclear translocation; activation, % at 2 µM; AID 819; 94,000 tested, 0.3% active; HUVEC IL-1B NFkB p65 nuclear translocation imaging;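 active = activation above 40%, about the mean plus 3 SD, also judged a hit on visual image review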;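 note: percent activation is computed from the nuclear over cytoplasmic p65 intensity ratio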
An asterisk follows results filed as active. Most compounds without a hit are left out; they make up all but 1.5% or so of the library.

O=S(=O)(c1ccc(Cl)cc1)N1c2ccccc2Oc2nc3ccccc3nc21 was read as IL1B cytotox 86*, VCAM1 TNFa inh 12, NFkB transloc inh 97*, TNFa cytotox 0 and NFkB transloc pot -97.
CC(=O)Nc1ccccc1NS(=O)(=O)c1ccc(Cl)cc1 was read as IL1B cytotox 15, VCAM1 TNFa inh 4, NFkB transloc inh 30*, TNFa cytotox -17 and NFkB transloc pot -30.
`CN(C)c1ccc(C2C3C(=O)NC(=O)C3ON2c2ccc(Cl)cc2)cc1` (configuration not stated) gave IL1B cytotox 11, VCAM1 TNFa inh -4, NFkB transloc inh 4, TNFa cytotox -7 and NFkB transloc pot -4.
For Cc1[nH]c2ccccc2c1C(O)CN1CCN(c2cccc(C(F)(F)F)c2)CC1 (configuration not stated) the results were IL1B cytotox -13, VCAM1 TNFa inh 9, NFkB transloc inh 10, TNFa cytotox -28 and NFkB transloc pot -10.
For O=C(Cc1ccccc1)N1CCN(C(=O)c2cccs2)CC1 the results were IL1B cytotox -21, VCAM1 TNFa inh -1, NFkB transloc inh -4, TNFa cytotox 10 and NFkB transloc pot 3.
COc1ccc(-c2nc(N)nc(C)c2Oc2ccccc2Br)c(O)c1 was read as IL1B cytotox 4, VCAM1 TNFa inh -7, NFkB transloc inh 2, TNFa cytotox -8 and NFkB transloc pot -3.
For COC(=O)C1=C(C)Nc2nnnn2C1c1cccnc1 (configuration not stated) the results were IL1B cytotox 12, VCAM1 TNFa inh -4, NFkB transloc inh 34*, TNFa cytotox -6 and NFkB transloc pot -34.
`COc1cc(C2/C(=C(/O)c3ccc(OCC(C)C)cc3)C(=O)C(=O)N2CCN(C)C)ccc1O` (configuration not stated) gave IL1B cytotox -97, VCAM1 TNFa inh -5, NFkB transloc inh -41, TNFa cytotox -14 and NFkB transloc pot 41*.
`CSc1ccccc1NC(=O)Nc1ccc(Cl)cc1` gave IL1B cytotox -5, VCAM1 TNFa inh 10, NFkB transloc inh -38, TNFa cytotox -24 and NFkB transloc pot 38.
`COC(=O)c1[nH]c2cc(OC)ccc2c1NC(=O)CN1CCOCC1` gave IL1B cytotox -3, VCAM1 TNFa inh 13, NFkB transloc inh -13, TNFa cytotox -9 and NFkB transloc pot 13.
CN1CCN(c2ccc([N+](=O)[O-])cc2C(=O)c2ccc(Br)cc2)CC1 was read as IL1B cytotox -4, VCAM1 TNFa inh 22, NFkB transloc inh -5, TNFa cytotox -8 and NFkB transloc pot 5.
For O=C(O)CSc1nnc(-c2ccccc2)o1 the results were VCAM1 TNFa inh -2 and TNFa cytotox -8.
Screening Cc1nn(-c2ccccn2)c2c1C(c1ccccn1)C1=C(CCCC1=O)N2 (configuration not stated) returned IL1B cytotox -4, VCAM1 TNFa inh -18, NFkB transloc inh -9, TNFa cytotox -22 and NFkB transloc pot 9.
Screening CCNC(=O)CN(Cc1ccccc1)S(=O)(=O)c1ccccc1 returned IL1B cytotox 10, VCAM1 TNFa inh 5, NFkB transloc inh 36*, TNFa cytotox -3 and NFkB transloc pot -35.
`COC(=O)c1sccc1NC(=O)c1ccc(Br)s1` gave IL1B cytotox -19, VCAM1 TNFa inh 53*, NFkB transloc inh -11, TNFa cytotox 0 and NFkB transloc pot 11.
For CC[n+]1c(/C=C/C=C/N(C(C)=O)c2ccccc2)sc2ccccc21 the results were IL1B cytotox 3, VCAM1 TNFa inh -37, NFkB transloc inh 57*, TNFa cytotox 6 and NFkB transloc pot -57.
Screening O=C(OCCCCN1C(=O)c2ccccc2C1=O)c1n[nH]c2ccccc12 returned IL1B cytotox 0, VCAM1 TNFa inh 6, NFkB transloc inh -25, TNFa cytotox 1 and NFkB transloc pot 25.
Cc1cc(C)nc(SCC(=O)NC2=NC(=O)C(C)S2)n1 (configuration not stated) was read as IL1B cytotox 78*, VCAM1 TNFa inh 15, NFkB transloc inh -19, TNFa cytotox -2 and NFkB transloc pot 19.
`COC(=O)c1cc(OC)c(OCc2cc(C(=O)OC)oc2C)c(OC)c1` gave IL1B cytotox 89*, VCAM1 TNFa inh -53, NFkB transloc inh 26, TNFa cytotox -17 and NFkB transloc pot -26.
Screening Cc1ccccc1CS(=O)(=O)c1nnc([C@H](Cc2ccccc2)NC(=O)OC(C)(C)C)o1 returned IL1B cytotox -3, VCAM1 TNFa inh 75*, NFkB transloc inh 5, TNFa cytotox 9 and NFkB transloc pot -5.
`O=S(=O)(Nc1nc2ccccc2nc1NCc1ccco1)c1ccccc1` gave IL1B cytotox -21, VCAM1 TNFa inh 6, NFkB transloc inh -4, TNFa cytotox -11 and NFkB transloc pot 4.
Screening CCn1c(SCC(=O)c2ccccc2)nnc1-c1cnccn1 returned IL1B cytotox 0, VCAM1 TNFa inh 13, NFkB transloc inh 2 and NFkB transloc pot -2.
Cc1cnc(NC(=O)COc2ccccc2)s1 was read as IL1B cytotox -7, VCAM1 TNFa inh 17, NFkB transloc inh 0, TNFa cytotox -21 and NFkB transloc pot 0.
For COCCNC(=O)Cn1c(=O)n(C)c2ccccc21 the results were IL1B cytotox 16, VCAM1 TNFa inh 9, NFkB transloc inh -9, TNFa cytotox -10 and NFkB transloc pot 9.
`CCCCn1c(SCC(=O)N2CCOCC2)nnc1-c1ccoc1C` gave IL1B cytotox 86*, VCAM1 TNFa inh -5, NFkB transloc inh 30, TNFa cytotox -6 and NFkB transloc pot -30.
For CCCSc1nnc2nc3c(nn12)c1ccccc1n3C the results were IL1B cytotox -75, VCAM1 TNFa inh 18, NFkB transloc inh 4, TNFa cytotox -30 and NFkB transloc pot -4.
Screening CCOC(=O)c1[nH]c(C)c(C(=O)c2cc(F)ccc2F)c1C returned IL1B cytotox 4, VCAM1 TNFa inh 83*, NFkB transloc inh 12, TNFa cytotox 31 and NFkB transloc pot -12.
`O=C(CSc1nnc(CNc2cccc(C(F)(F)F)c2)n1Cc1ccco1)NCc1ccco1` gave IL1B cytotox -38, VCAM1 TNFa inh -6, NFkB transloc inh -69, TNFa cytotox -4 and NFkB transloc pot 69*.
`Cn1c(CNc2ccccc2)nc2ccccc21` gave IL1B cytotox -14, VCAM1 TNFa inh 23, NFkB transloc inh 6, TNFa cytotox -6 and NFkB transloc pot -6.
CCNC(=O)CN(CCc1ccccc1)S(=O)(=O)c1ccc(OC)cc1 was read as IL1B cytotox 6, VCAM1 TNFa inh 7, NFkB transloc inh 6, TNFa cytotox -14 and NFkB transloc pot -6.
For Cn1c(=O)c2c(SCc3c(F)cccc3Cl)nc(CC(C)(C)C)nc2n(C)c1=O the results were IL1B cytotox -7, VCAM1 TNFa inh 4, NFkB transloc inh 10, TNFa cytotox -38 and NFkB transloc pot -10.
Screening Clc1ccc(OCCCNCc2ccccc2)c(Br)c1 returned IL1B cytotox -16, VCAM1 TNFa inh 3, NFkB transloc inh 40*, TNFa cytotox -2 and NFkB transloc pot -40.
